Positions count from the first letter of the chain named.
How the values were obtained:
Assay in all cases: yeast three-hybrid, YBZ-1, SC-Leu-His + 0.5 mM 3-AT, 4 days
Conditions in all cases: tags: N-Gal4 AD-HA kept; label: inside an RPR1-promoter hybrid RNA with tandem MS2 sites; ssRNA
PUM1 PUF domain R3-SCP = PUM1 PUF domain R3-SCP (Homo sapiens, UniProt Q14671 828-1176, C935S;R936C;Q939P)
Summary of the method: (§1)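 Matching RNA elements and Pumilio-1 PUF domain libraries, randomized at the three base-contacting residues of every repeat, were co-expressed from a centromeric plasmid in strain YBZ-1 (LexA–MS2 coat fusion, HIS3 reporter). The repeat regions were PCR-amplified and Illumina-sequenced from cells grown four days on SC-Leu (input) or SC-Leu-His + 0.5 mM 3-AT (selection). The interaction score is the log change in variant frequency from input to selection. It is computed in log2, with a pseudocount of 1 for absent variants.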

PUM1 PUF domain R3-FRR = PUM1 PUF domain R3-FRR (Homo sapiens, UniProt Q14671 828-1176, C935F;Q939R)
Summary of the method: as §1

PUM1 PUF domain R3-GIR = PUM1 PUF domain R3-GIR (Homo sapiens, UniProt Q14671 828-1176, C935G;R936I;Q939R)
Summary of the method: as §1

PUM1 PUF domain R3-AAE = PUM1 PUF domain R3-AAE (Homo sapiens, UniProt Q14671 828-1176, C935A;R936A;Q939E)
Summary of the method: as §1

PUM1 PUF domain R3-TRC = PUM1 PUF domain R3-TRC (Homo sapiens, UniProt Q14671 828-1176, C935T;Q939C)
Summary of the method: as §1

PUM1 PUF domain R6-VFK = biological target: T1, PUM1 PUF domain R6-VFK (Homo sapiens, UniProt Q14671 828-1176, N1043V;Y1044F;Q1047K)
T1 sequence: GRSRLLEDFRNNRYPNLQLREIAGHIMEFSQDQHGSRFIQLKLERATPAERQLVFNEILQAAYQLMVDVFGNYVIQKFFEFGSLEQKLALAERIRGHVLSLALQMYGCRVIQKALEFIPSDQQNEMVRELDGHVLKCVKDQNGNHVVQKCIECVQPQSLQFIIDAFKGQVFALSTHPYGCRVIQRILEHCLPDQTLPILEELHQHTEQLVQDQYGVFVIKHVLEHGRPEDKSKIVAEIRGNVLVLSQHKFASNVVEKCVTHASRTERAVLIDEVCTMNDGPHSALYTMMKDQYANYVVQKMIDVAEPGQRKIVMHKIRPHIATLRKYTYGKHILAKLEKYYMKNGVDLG
Summary of the method: as §1

PUM1 PUF domain R4-EHG = PUM1 PUF domain R4-EHG (Homo sapiens, UniProt Q14671 828-1176, N971E;Q975G)
Summary of the method: as §1

PUM1 PUF domain R4-SRG = PUM1 PUF domain R4-SRG (Homo sapiens, UniProt Q14671 828-1176, N971S;H972R;Q975G)
Summary of the method: as §1

PUM1 PUF domain R5-LHD = PUM1 PUF domain R5-LHD (Homo sapiens, UniProt Q14671 828-1176, C1007L;R1008H;Q1011D)
Summary of the method: as §1

PUM1 PUF domain R6-SFK = biological target: T2, PUM1 PUF domain R6-SFK (Homo sapiens, UniProt Q14671 828-1176, N1043S;Y1044F;Q1047K)
T2 sequence: T1 sequence with V216S
Summary of the method: as §1

PUM1 PUF domain R3-LYI = PUM1 PUF domain R3-LYI (Homo sapiens, UniProt Q14671 828-1176, C935L;R936Y;Q939I)
Summary of the method: as §1

PUM1 PUF domain R4-RMQ = PUM1 PUF domain R4-RMQ (Homo sapiens, UniProt Q14671 828-1176, N971R;H972M)
Summary of the method: as §1

PUM1 PUF domain R4-FNM = PUM1 PUF domain R4-FNM (Homo sapiens, UniProt Q14671 828-1176, N971F;H972N;Q975M)
Summary of the method: as §1

PUM1 PUF domain R5-LKL = PUM1 PUF domain R5-LKL (Homo sapiens, UniProt Q14671 828-1176, C1007L;R1008K;Q1011L)
Summary of the method: as §1

For “GGCUAGAACUAGUGGAUCCCCCGGCGCCCGGCGGCUCGAGCCCGGGUAAGUGUAAGUAGUCUGCAUGCCGCCGGGCGCCAUGCCUGCAGGUCGACUCUAGAAAACAUG”, the binding signal (PUM1 PUF domain R3-SCP) was 3.88 log2 enrichment (interaction score), the binding signal (PUM1 PUF domain R3-FRR) was 5.43 log2 enrichment (interaction score) and the binding signal (PUM1 PUF domain R3-GIR) was 3.07 log2 enrichment (interaction score). For the same sequence, the binding signal (PUM1 PUF domain R3-AAE) was 3.07 log2 enrichment (interaction score) and the binding signal (PUM1 PUF domain R3-TRC) was 2.14 log2 enrichment (interaction score).
For “GGCUAGAACUAGUGGAUCCCCCGGCGCCCGGCGGCUCGAGCCCGGGUAAGUGAAAAUAGUCUGCAUGCCGCCGGGCGCCAUGCCUGCAGGUCGACUCUAGAAAACAUG”, the binding signal (PUM1 PUF domain R6-VFK) was 8.43 log2 enrichment (interaction score).
In the case of “GGCUAGAACUAGUGGAUCCCCCGGCGCCCGGCGGCUCGAGCCCGGGUAAGUGUAAAUAGUCUGCAUGCCGCCGGGCGCCAUGCCUGCAGGUCGACUCUAGAAAACAUG”, the binding signal (PUM1 PUF domain R4-EHG) was 2.3 log2 enrichment (interaction score), the binding signal (PUM1 PUF domain R4-SRG) was 4.42 log2 enrichment (interaction score) and the binding signal (PUM1 PUF domain R6-VFK) was 3.04 log2 enrichment (interaction score). The binding signal (PUM1 PUF domain R3-TRC) was 3.26 log2 enrichment (interaction score), the binding signal (PUM1 PUF domain R5-LHD) was 3.18 log2 enrichment (interaction score) and the binding signal (PUM1 PUF domain R6-SFK) was 6.49 log2 enrichment (interaction score). The binding signal (PUM1 PUF domain R3-LYI) was 4.35 log2 enrichment (interaction score) and the binding signal (PUM1 PUF domain R4-RMQ) was 3.34 log2 enrichment (interaction score).
For “GGCUAGAACUAGUGGAUCCCCCGGCGCCCGGCGGCUCGAGCCCGGGUAAGUGUACAUAGUCUGCAUGCCGCCGGGCGCCAUGCCUGCAGGUCGACUCUAGAAAACAUG”, the binding signal (PUM1 PUF domain R4-EHG) was 2.82 log2 enrichment (interaction score), the binding signal (PUM1 PUF domain R4-SRG) was 0.54 log2 enrichment (interaction score) and the binding signal (PUM1 PUF domain R4-FNM) was 2.87 log2 enrichment (interaction score).
In the case of “GGCUAGAACUAGUGGAUCCCCCGGCGCCCGGCGGCUCGAGCCCGGGUAAGUGUCAAUAGUCUGCAUGCCGCCGGGCGCCAUGCCUGCAGGUCGACUCUAGAAAACAUG”, the binding signal (PUM1 PUF domain R5-LKL) was 4 log2 enrichment (interaction score).

— paper PMC8384837, “Expanding the binding specificity for RNA recognition by a PUF domain”
